Assay outcomes as filed in PubChem BioAssay.
Compounds with a hit are over-represented: about 28% of the library has one in this group of screens.
CYP2C19 inh: blockers of cytochrome P450 2C19 activity – biochemical, luminescence, ADME assay, primary screen; P33261; CYP2C19 Supersomes, luciferin-H EGE luminescence, 30 min; inhibition, % at 5 µM; 21% of 96,000 active; AID 778, 2007;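 active means CYP2C19 inhibition above a set limit at 5 µM in the primary screen, cut at about 50% in these data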;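 further: plate controls were negative control wells for no effect and 2.5 mM tranylcypromine positive control for full effect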
CYP2C9 activ: human CYP2C9 activators, primary screen, biochemical, luminescence; Cytochrome P450 2C9 (Homo sapiens), P11712; activation factor at 5 µM; 1.4% of 96,000 active; AID 1024, 2008; recombinant CYP2C9, luciferin-H conversion; hits give high values; factor 1 = untreated enzyme, 0 = blocked;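 active means activation factor of 2 or more for CYP2C9 at a 5 µM dose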;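 further: 0 = sulfaphenazole-blocked wells and 1 = vehicle-only wells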
CYP2C9 inh: blockers of cytochrome P450 2C9 activity – biochemical, luminescence, ADME assay, primary screen | inhibition, % at 5 µM | 20% of 96,000 active | AID 777, 2007 | CYP2C9 Supersomes, luciferin-H conversion;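 active means blocking of liver enzyme CYP2C9 beyond about 50% at 5 µM, limit read from the data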
Mac1 fbg inh: inhibitors of CD11b/CD18 adhesion to fibrinogen, primary screen, K562 cells, luminescence; 0.54% of 93,000 active; ATPlite luminescence; Mn2+ added to activate the integrin; Integrin beta-2 (Homo sapiens) + Integrin alpha-M (Homo sapiens), P05107+P11215; AID 1497, 2009; inhibition, % at 10 µM;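 active means primary inhibition of 50% or more at 10 µM, then 40% or more on retest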
Target sequence (P05107 whole entry, looked up, other chains not shown): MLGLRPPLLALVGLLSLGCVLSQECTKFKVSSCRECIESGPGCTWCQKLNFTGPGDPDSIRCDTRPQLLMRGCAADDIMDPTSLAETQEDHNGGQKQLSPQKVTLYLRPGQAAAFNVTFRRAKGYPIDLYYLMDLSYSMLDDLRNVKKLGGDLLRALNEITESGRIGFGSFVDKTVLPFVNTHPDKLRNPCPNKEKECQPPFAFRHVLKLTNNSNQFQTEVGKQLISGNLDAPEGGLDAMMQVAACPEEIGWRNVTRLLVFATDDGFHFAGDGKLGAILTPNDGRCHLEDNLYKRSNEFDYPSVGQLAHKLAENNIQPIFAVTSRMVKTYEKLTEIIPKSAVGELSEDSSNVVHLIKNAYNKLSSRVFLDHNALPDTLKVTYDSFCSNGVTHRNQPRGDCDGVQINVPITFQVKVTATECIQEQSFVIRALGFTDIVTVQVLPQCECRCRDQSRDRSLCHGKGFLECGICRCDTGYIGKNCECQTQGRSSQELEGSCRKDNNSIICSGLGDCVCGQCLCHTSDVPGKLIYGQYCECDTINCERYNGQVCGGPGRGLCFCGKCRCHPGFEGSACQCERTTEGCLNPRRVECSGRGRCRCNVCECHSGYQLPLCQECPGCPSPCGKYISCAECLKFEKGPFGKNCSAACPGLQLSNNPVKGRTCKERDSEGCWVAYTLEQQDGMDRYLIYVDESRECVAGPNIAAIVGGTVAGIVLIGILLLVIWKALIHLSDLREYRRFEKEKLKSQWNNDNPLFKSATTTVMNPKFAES
CYP2C19 activ: human CYP2C19 activators, primary screen, biochemical, luminescence. 96,000 tested, under 10 active. activation factor at 5 µM. AID 1025, 2008. recombinant CYP2C19, luciferin-H EGE luminescence; hits give high values; 0 = fully inhibited enzyme, 1 = untreated enzyme. Cytochrome P450 2C19 (Homo sapiens), P33261;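 active means activation factor of at least 2 at 5 µM in the primary screen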;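 further: 0 = wells with 2.5 mM tranylcypromine and 1 = vehicle-only wells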
Mac1 fbg enh: enhancers of CD11b/CD18 adhesion to fibrinogen, primary screen, K562 cells, luminescence; Integrin beta-2 (Homo sapiens) + Integrin alpha-M (Homo sapiens), P05107+P11215; ATPlite luminescence; activation, % at 10 µM; 0.07% of 93,000 active; AID 1499, 2009;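 active means 10 µM primary screen giving 50% or more activity, confirmed by 40% or more on retest at that dose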
The depositor's hits bear a star; / = not tested or not shown.

SMILES	CYP2C19 inh	CYP2C9 activ	CYP2C9 inh	Mac1 fbg inh	CYP2C19 activ	Mac1 fbg enh
Cc1cc(C)c2cc(CN(CC3CCCO3)S(=O)(=O)c3ccc4c(c3)OCCO4)c(=O)[nH]c2c1 (stereo not given)	35.8	0.3	72.6*	1.7	0.6	-2.8
Cc1cc(O)c2c(-c3ccccc3)cc(=O)oc2c1	52.4*	0.2	75.6*	16.8	0.5	2.6
Cn1c(=O)[nH]c(=O)c2c1nc(N(CCO)Cc1ccccc1)n2CCCc1ccccc1	15.8	0.3	65.0*	1.6	0.8	1.3
Cc1cccc(CN2CCC(CNC(=O)CCNC(=O)Cn3ccc4ccccc4c3=O)CC2)c1	-3.3	0.6	39.3	-5.5	1	-1.0
COCCn1nnnc1C(C(C)C)N1CCC(Cc2ccccc2)CC1 (stereo not given)	90.6*	0.4	55.8*	4.0	0.1	-4.5
CCOc1ccccc1Nc1nc(N)nc(CN(C)C2CCCCC2)n1	28.3	1	4.9	10.7	0.7	-7.1
Cc1ccccc1N(CC(=O)N1CCN(c2ccccc2)CC1)S(C)(=O)=O	-6.9	0.9	10.4	0.3	1.1	2.0
CCOc1ccc2cc(/C=C/C(=O)c3ccco3)c(Cl)nc2c1	18.1	0.7	25.1	8.8	0.8	0.5
COc1cccc(-n2c(Cc3cc(=O)[nH]c(=O)[nH]3)nnc2SCC(=O)N2CCC(C)CC2)c1	1.3	1.1	-13.3	-30.9	1	0.7
N#Cc1c(C(F)(F)F)cc(-c2ccccc2Cl)[nH]c1=O	-7.8	0.1	86.2*	61.8*	1.1	-2.4
Cc1nc2nc(-c3ccc(Cl)cc3)[nH]n2c(=O)c1C	-11.1	1	0.3	3.4	1.1	-1.8
Cc1ccc2cc(CN(Cc3cccs3)Cc3nnnn3CC3CCCO3)c(=O)[nH]c2c1C (stereo not given)	55.6*	0.8	15.5	15.1	0.4	4.8
CCCOc1ccc(C(C)=O)cc1CSc1nc(O)cc(=O)[nH]1	8.9	0.3	74.6*	-46.4	0.9	3.1
O=C(c1cccs1)N1CCn2c1nc1ccccc12	4.5	1.1	-11.8	1.0	1	0.2
CCOC(=O)N1CCC(Nc2nc3ccccc3nc2NS(=O)(=O)c2ccc(Cl)cc2)CC1	18.6	0.1	95.0*	91.5*	0.8	0.0
Cn1c(=O)n(CCc2ccccc2)c(=O)c2c1nc1n2CCCN1Cc1ccccc1	11.0	0.8	15.1	-10.1	0.9	3.6
CC(C)(C)c1ccc(C(=O)N2CCC(C(=O)NCc3ccncc3)CC2)cc1	38.7	0.4	55.0*	-19.2	0.6	-0.1
COc1cccc(-c2nnc(SCC(=O)OC(C)C)n2Cc2ccco2)c1	80.0*	0.1	85.2*	4.1	0.2	5.2
CCC1CCCCN1C(=O)CSc1nnc(CNC(=O)c2cc(OC)c(OC)c(OC)c2)o1 (stereo not given)	6.5	0.7	30.5	19.6	0.9	0.3
O=C(CSc1nnc(COc2cccc3ccccc23)o1)N1c2ccccc2CCc2ccccc21	22.1	0.5	54.2*	-1.3	0.8	-7.3
Cc1ccc(N(CC(=O)Nc2ccc3c(c2)OCCO3)S(=O)(=O)c2c(C)noc2C)cc1	-4.3	0.8	24.5	-18.5	1	-4.3
COc1ccc(OC)c(NC(=O)CN2C(=O)NC3(CCOc4ccccc43)C2=O)c1 (stereo not given)	56.8*	0.6	44.2	-0.7	0.4	-1.1
COc1ccc(O)c(-c2cc(-c3cccs3)[nH]n2)c1	36.8	0.3	73.7*	16.1	0.6	-3.3
NC(=O)C1(N2CCCCC2)CCN(C(=O)NC2CCCCC2)CC1	1.8	0.9	12.6	0.0	1	-3.6
Cc1c(NC(=O)C2(c3ccccc3)CCCC2)c(=O)n(-c2ccccc2)n1C	7.0	1.1	-13.5	-0.6	0.9	-2.3
SMILES	CYP2C19 inh	CYP2C9 activ	CYP2C9 inh	Mac1 fbg inh	CYP2C19 activ	Mac1 fbg enh
Clc1ccccc1-c1nc(N/N=C/c2cccnc2)c2ccccc2n1	41.2	0.3	69.1*	/	0.6	/
Nc1ncc2c(n1)CC(c1ccco1)CC2=O (stereo not given)	11.1	1	-1.9	-3.7	0.9	3.2
O=C(NCc1ccncc1)C1CCN(S(=O)(=O)Cc2ccccc2)CC1	44.4	0.1	91.7*	10.4	0.6	-2.8
COc1cc2c(cc1OC)CN(C(=O)c1cc(S(=O)(=O)N3CCOCC3)ccc1Cl)CC2	6.8	0.8	15.0	11.7	0.9	1.7
Cn1c(=O)[nH]c(=O)c2[nH]c(N(Cc3ccccc3)Cc3ccccc3)nc21	-3.3	0.4	55.6*	-7.4	1	21.2
CC(C)C(=O)Nc1ccc(C(=O)NNC(=O)CCCOc2ccc(Cl)cc2Cl)cc1	7.2	0.6	39.5	7.5	0.9	1.8
CCc1cccc(NC2c3ccccc3C(=O)N2c2ccc(C)cn2)c1 (stereo not given)	84.9*	0.5	50.5*	-3.6	0.2	2.7
CCOC(=O)c1cnc2cc(C)nn2c1-c1ccccc1	2.1	0.9	10.6	/	1	/
Cc1ccccc1NC(=O)CCC(=O)OCC(=O)c1ccc(-c2ccccc2)cc1	-5.6	1	3.4	3.0	1.1	-5.2
CCCNC(=O)NC(C(=O)OC)C12CC3CC(CC(C3)C1)C2 (stereo not given)	69.0*	0.6	39.6	-2.2	0.3	-0.1
Cc1oc(-c2ccc(Cl)cc2)nc1CN1CCC(C(=O)NCc2cccs2)CC1	1.3	0.9	6.9	-29.7	1	0.6
O=C(Nc1ccc(Cc2ccncc2)cc1)C1CC1	84.0*	0.1	88.7*	-24.0	0.2	13.5
COC(=O)Cn1ncc2c3ccccc3n(C)c2c1=O	-4.0	0.9	6.7	10.4	1	-0.3
CCCc1[nH]nc2c1C(c1ccccc1OCC)C(C#N)=C(N)O2 (stereo not given)	15.3	1	1.4	-4.2	0.8	-1.9
Cc1cc(C)c(S(=O)(=O)n2cnc3ccccc32)c(C)c1	-8.2	1.1	-14.6	-8.2	1.1	-1.9
Clc1ccccc1C(c1nnnn1Cc1ccco1)N1CCN(Cc2ccco2)CC1 (stereo not given)	96.5*	0.8	16.7	2.0	0	-2.2
NNC(=O)c1cccc(O)c1	/	/	/	3.4	/	-4.6
CCOC(=O)c1c(C(=O)OCC)c(C)n(N2C(=O)CSC2=S)c1C	43.7	0.5	53.0*	-9.8	0.6	-1.6
O=C(CSc1ccccc1C(=O)O)Nc1cccc(C(=O)O)c1	-3.3	1.1	-14.7	-6.1	1	0.2
Cc1c(OCC(=O)OC(C)(C)C)ccc2c3c(c(=O)oc12)CCC3	15.1	1	1.6	-4.8	0.8	-4.7
CC1CCCC(n2c(=S)[nH]c3ccccc3c2=O)C1C (stereo not given)	53.8*	0.8	15.4	/	0.5	/
Cn1c(=O)c2c(nc(N3CCN(c4ccccc4)CC3)n2CCCc2ccccc2)n(C)c1=O	13.4	0.9	13.4	-17.9	0.9	-3.4
Fc1ccc(-n2[nH]nnc2=S)cc1N1CCCC1	-2.5	0.5	50.1*	12.7	1	-1.2
CC(C)CNC(=O)C1CCCN1S(=O)(=O)c1ccc(Cl)cc1 (stereo not given)	31.1	0.9	7.7	13.9	0.7	-6.6
